The record followed here is PubChem BioAssay.

Calls of active or inactive are those of the source.

Experiment [1] has as its system Plasmodium falciparum Sir2 (PF13_0152, Sir2A). Put plainly: pfSir2 binders on small-molecule microarrays, primary screen, biochemical, small-molecule microarray, 635 nm fluorescence (AID 1098).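 Also: score merges spot fluorescence intensity with its signal-to-noise ratio.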 To be noted: small-molecule microarray binding, fluorescence 635 nm; higher = more signal.
The nature of experiment [2]: small-molecule microarray binders of probe aDKK1, primary screen, biochemical, biotinylated probe, 635/667 nm fluorescence (AID 1099).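 Also: score merges 667nm spot fluorescence with signal to noise across triplicate slides.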 To be noted: higher = more signal.
Experiment [3] can be described thus: small-molecule microarray binders of probe aCHRDL2, primary screen, biochemical, biotinylated probe, 635/667 nm fluorescence (AID 1100). To be noted: higher = more signal.
Experiment [4] in a line: splicing luciferase reporter signal modulators, primary screen, spliceosome inhibition project, cell-based, HEK293, splice +/- reporter (AID 1101).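 Also: HEK293 cells carrying a splicing-competent luciferase reporter gene; test concentration not given here.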 The following applies: luminescence, 24 h, higher = more signal, called active from +8 up or from −8 down.
In experiment [5] the target is Fibroblast growth factor 10 (Homo sapiens) (UniProt O15520). Nature of the experiment: FGF10 binders on small-molecule microarrays, primary screen, biochemical, small-molecule microarray, 635 nm fluorescence (AID 1102). The following applies: FGF10 binding, fluorescence 635 nm, higher = more signal.
The subject of experiment [6] is glycogen synthase kinase-3 (GSK3A per assay name; protocol says GSK3B). Put plainly: GSK3 binders on small-molecule microarrays, primary screen, biochemical, small-molecule microarray, 635 nm fluorescence, GSK3A (AID 1103). Also: the record names both GSK3A and GSK3B. The following applies: small-molecule microarray binding, fluorescence 635 nm; higher = more signal.
Experiment [7] concerns the target Epidermal growth factor receptor (Homo sapiens) (UniProt P00533). Put plainly: EGFR binders on small-molecule microarrays, primary screen, biochemical, small-molecule microarray, 635 nm fluorescence (AID 1104).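 Also: score merges 667 nm emission intensity with spot signal to noise over triplicate slides.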 To be noted: EGFR binding, higher = more signal.
Experiment [8] concerns the target Follistatin-related protein 3 (Homo sapiens) (UniProt O95633). Put plainly: FSTL3 binders on small-molecule microarrays, primary screen, biochemical, small-molecule microarray, 635 nm fluorescence (AID 1105).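 Also: score merges emission near 667 nm and signal to noise per printed spot across three slides.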 The following applies: FSTL3 binding, higher = more signal.
For experiment [9], the target named is Dickkopf-related protein 1 (Homo sapiens) (UniProt O94907). Nature of the experiment: DKK1 binders on small-molecule microarrays, primary screen, biochemical, small-molecule microarray, 635 nm fluorescence scan (AID 1106).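 Also: score merges emission near 667 nm with signal to noise over three replicate slides.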 The following applies: DKK1 binding, higher = more signal.
In experiment [10] the test system is Inhibin beta A chain (activin A). Put plainly: INHBA (activin A) binders on microarrays, primary screen, biochemical, small-molecule microarray, 635 nm fluorescence scan (AID 1107).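 Also: mouse activin A protein probed at 4.33 µg/mL on printed slides; score merges bound-protein fluorescence near 667 nm with spot signal-to-noise.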 The following applies: small-molecule microarray binding, higher = more signal.
Experiment [11] relates to Human papillomavirus type 1a protein E7 (residues 44-93). Nature of the experiment: HPV1a E7 fragment binders on microarrays, primary screen, biochemical, small-molecule microarray, residues 44-93, 635 nm fluorescence (AID 1108).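 Also: E7 fragment applied at 1 µg/mL in TBST for 1 h at 4 C; score combines spot fluorescence with its signal to noise ratio.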 The following applies: small-molecule microarray binding, fluorescence 635 nm; higher = more signal.
Experiment [12] is described as follows: modulators of HCV replicon luciferase signal, primary screen, HCV replication inhibitor project, Huh7 cells, luciferase reporter (AID 1109).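 Also: huh7 hepatoma cells harbouring a luciferase neomycin HCV replicon reporter; luciferase luminescence as measure of HCV replicon replication; test concentration not given here.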 The following applies: 48 h, higher = more signal. On the technique in general: In antiviral work, replicon cells carry a viral genome segment that copies itself.
Experiment [13] concerns the target Left-right determination factor 2 (Homo sapiens) (UniProt O00292). Put plainly: LEFTY2 binders on small-molecule microarrays, primary screen, biochemical, small-molecule microarray, 635 nm fluorescence scan (AID 1110). To be noted: LEFTY2 binding, higher = more signal.
In experiment [14] the target is Calmodulin-1 (Homo sapiens) (UniProt P0DP23). Nature of the experiment: CALM1 binders on microarrays, EGTA buffer, profiling panel, biochemical, small-molecule microarray, Cy5-labelled CALM1 (AID 1111).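 Also: labelled calmodulin applied in Tris saline Tween buffer holding calcium plus EGTA and DTT.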 The following applies: Cy5-CALM1 binding fluorescence, higher = more signal.
The target is the same in experiment [15]. Nature of the experiment: calcium-bound CALM1 binders on microarrays, profiling panel, artefact control for SMM control-protein annotation, biochemical, small-molecule microarray, Cy5-labelled CALM1, plus calcium (AID 1112).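 Also: score merges spot fluorescence with signal to noise from triplicate slides.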 The following applies: Cy5-CALM1 binding fluorescence, higher = more signal.
Experiment [16] is described as follows: small-molecule microarray binders of probe aWnt5a, primary screen, biochemical, biotinylated probe, 635/667 nm fluorescence (AID 1113).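 Also: score merges 667 nm fluorescence intensity with signal-to-noise per printed feature.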 To be noted: higher = more signal.
The nature of experiment [17]: small-molecule microarray binders of probe aShh, primary screen, biochemical, biotinylated probe, 635/667 nm fluorescence (AID 1114).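 Also: probe is biotin-labelled aShh protein from a stem cell growth factor screen; measures binding of labelled protein to compounds printed on the slide; score merges feature fluorescence at 667 nm with signal-to-noise.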 The following applies: higher = more signal.
Experiment [18] can be described thus: small-molecule microarray binders of probe aNog, primary screen, biochemical, biotinylated probe, 635/667 nm fluorescence (AID 1115).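 Also: probe is biotinylated aNog protein used at 0.15 µg/mL for 1 h at 4 C; z-score combines 667 nm fluorescence of each spot with its signal to noise.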 The following applies: higher = more signal.
Experiment [19] deals with Torsin-1A-interacting protein 1 (Homo sapiens) (UniProt Q5JTV8). Put plainly: LAP1 binders from COS7 cell lysate, primary screen, small-molecule microarray, 635/667 nm fluorescence (AID 1116). The following applies: COS7-hLAP1 lysate binding, 635 nm fluorescence, higher = more signal.
Experiment [20] has as its target Alpha-bungarotoxin (Bungarus multicinctus) (UniProt P60615). Put plainly: alpha-bungarotoxin binders on microarray, profiling panel, artefact control for SMM control protein annotation, biochemical, small-molecule microarray, Alexa647 label, 635/667 nm fluorescence (AID 1117). To be noted: alpha-BTX-A647 binding fluorescence, higher = more signal.

Chain of Fibroblast growth factor 10 (Homo sapiens) (O15520 whole entry, looked up): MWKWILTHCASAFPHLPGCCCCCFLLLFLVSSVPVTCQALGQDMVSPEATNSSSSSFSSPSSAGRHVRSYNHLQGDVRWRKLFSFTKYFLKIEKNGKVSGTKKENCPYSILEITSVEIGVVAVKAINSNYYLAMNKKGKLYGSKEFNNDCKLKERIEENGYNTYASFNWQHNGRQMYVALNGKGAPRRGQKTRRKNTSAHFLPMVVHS
Chain of Alpha-bungarotoxin (Bungarus multicinctus) (P60615 whole entry, looked up): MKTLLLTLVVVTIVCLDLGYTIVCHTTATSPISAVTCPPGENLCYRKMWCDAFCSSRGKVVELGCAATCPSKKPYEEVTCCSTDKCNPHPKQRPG
Chain of Torsin-1A-interacting protein 1 (Homo sapiens) (Q5JTV8 whole entry, looked up): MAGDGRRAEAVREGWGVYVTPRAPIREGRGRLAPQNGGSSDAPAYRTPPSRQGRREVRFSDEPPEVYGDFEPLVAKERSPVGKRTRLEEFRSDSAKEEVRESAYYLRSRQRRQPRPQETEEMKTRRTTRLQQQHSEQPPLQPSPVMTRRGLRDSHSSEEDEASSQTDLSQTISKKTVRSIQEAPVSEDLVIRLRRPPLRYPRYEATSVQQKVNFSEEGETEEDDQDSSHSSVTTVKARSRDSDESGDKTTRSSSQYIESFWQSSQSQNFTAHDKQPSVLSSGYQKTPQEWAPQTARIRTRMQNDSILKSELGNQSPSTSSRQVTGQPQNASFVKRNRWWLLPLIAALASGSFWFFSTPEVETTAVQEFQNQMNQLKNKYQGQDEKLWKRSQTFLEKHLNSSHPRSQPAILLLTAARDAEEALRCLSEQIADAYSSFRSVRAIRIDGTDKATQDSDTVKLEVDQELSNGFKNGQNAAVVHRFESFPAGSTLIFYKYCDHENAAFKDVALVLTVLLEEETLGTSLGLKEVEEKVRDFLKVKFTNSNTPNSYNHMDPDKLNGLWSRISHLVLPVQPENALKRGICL
Chain of Left-right determination factor 2 (Homo sapiens) (O00292 whole entry, looked up): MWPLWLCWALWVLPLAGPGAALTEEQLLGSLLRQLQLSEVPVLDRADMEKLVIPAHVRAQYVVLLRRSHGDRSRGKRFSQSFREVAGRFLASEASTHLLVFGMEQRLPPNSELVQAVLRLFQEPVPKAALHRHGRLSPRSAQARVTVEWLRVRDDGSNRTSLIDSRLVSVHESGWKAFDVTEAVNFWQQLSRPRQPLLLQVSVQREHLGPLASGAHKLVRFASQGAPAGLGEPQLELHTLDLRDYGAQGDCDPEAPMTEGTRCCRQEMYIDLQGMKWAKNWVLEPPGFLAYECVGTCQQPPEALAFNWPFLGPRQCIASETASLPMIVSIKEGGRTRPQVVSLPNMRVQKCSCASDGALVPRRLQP
Chain of Epidermal growth factor receptor (Homo sapiens) (P00533 whole entry, looked up): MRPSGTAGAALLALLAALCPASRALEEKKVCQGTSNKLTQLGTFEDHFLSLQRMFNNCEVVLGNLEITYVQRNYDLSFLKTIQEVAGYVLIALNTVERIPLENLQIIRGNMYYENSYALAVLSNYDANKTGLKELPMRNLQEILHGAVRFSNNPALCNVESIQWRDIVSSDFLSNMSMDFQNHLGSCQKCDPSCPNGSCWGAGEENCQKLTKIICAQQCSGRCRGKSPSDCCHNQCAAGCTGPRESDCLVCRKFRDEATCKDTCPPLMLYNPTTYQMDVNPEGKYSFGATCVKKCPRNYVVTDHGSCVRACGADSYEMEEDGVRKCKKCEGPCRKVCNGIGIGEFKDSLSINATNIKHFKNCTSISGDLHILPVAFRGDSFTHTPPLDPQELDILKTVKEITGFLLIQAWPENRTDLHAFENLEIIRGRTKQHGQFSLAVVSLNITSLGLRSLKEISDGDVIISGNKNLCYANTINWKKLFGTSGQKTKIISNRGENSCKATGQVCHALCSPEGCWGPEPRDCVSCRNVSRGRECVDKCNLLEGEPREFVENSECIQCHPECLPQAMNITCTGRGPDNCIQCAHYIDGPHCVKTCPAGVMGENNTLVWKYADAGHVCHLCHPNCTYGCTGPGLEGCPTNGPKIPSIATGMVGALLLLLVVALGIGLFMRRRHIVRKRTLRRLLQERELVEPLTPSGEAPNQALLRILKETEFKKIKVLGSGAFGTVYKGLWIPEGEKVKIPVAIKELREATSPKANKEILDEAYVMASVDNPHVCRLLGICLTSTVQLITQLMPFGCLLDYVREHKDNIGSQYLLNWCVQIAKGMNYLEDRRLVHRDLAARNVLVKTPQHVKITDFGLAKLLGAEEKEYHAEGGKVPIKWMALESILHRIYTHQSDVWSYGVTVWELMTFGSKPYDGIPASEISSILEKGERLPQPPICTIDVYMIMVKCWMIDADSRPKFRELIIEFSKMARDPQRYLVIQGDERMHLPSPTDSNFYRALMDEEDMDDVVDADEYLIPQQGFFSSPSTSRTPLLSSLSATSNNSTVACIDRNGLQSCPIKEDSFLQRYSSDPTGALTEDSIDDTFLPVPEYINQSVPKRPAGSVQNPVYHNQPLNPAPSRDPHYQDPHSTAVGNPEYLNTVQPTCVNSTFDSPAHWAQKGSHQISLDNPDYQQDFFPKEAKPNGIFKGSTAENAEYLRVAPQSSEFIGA
Chain of Follistatin-related protein 3 (Homo sapiens) (O95633 whole entry, looked up): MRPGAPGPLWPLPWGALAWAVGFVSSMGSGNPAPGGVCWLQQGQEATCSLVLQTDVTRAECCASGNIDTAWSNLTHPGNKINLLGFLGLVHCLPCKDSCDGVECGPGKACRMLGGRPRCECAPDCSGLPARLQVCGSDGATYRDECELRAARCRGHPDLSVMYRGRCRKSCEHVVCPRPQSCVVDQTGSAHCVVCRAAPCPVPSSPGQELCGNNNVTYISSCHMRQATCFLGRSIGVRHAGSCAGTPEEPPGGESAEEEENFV
Chain of Dickkopf-related protein 1 (Homo sapiens) (O94907 whole entry, looked up): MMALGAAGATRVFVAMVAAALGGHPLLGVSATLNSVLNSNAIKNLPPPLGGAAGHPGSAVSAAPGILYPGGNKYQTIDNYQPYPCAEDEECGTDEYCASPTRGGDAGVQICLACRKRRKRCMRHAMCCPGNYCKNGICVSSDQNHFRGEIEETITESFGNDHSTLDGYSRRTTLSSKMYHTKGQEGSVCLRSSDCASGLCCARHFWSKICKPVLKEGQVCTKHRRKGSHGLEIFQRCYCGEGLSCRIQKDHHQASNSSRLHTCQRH

On to `O=C1c2ccccc2[C@](Cc2ccccc2I)(C(=O)O)[C@H](c2ccc(CO)cc2)N1Cc1ccccc1Cl`, for which the composite z-score in [1] was 0.96; in experiment [2], 0.815; in experiment [3], 1.06; in experiment [5] it was 0.235; in [6], -0.0679; in experiment [7], -0.197. Besides, the composite z-score was 0.521 in experiment [8]; 0.697 in experiment [9]; 0.623 in experiment [10]; 1.15 in experiment [11]; -0.0287 in [13]; 1.56 in experiment [14]. In addition, the composite z-score in experiment [15] was 0.586; in experiment [16], -0.163; in [17], -0.189; in experiment [18], 0.195; in experiment [19], 0.957; in experiment [20] it was 2.29. The z-score in [4] was 0.0252 (inactive); in experiment [12] it was -0.219.

`CCCCCN1CC=CC23O[C@@H]4/C=C\CCC(C)OC(=O)C4[C@H]2C(=O)N(CCCO)[C@@H]3C1=O` (stereo not given in full): the composite z-score in experiment [1] is 0.936; in experiment [2] it was -0.212; in [3], 0.183; in experiment [5] it was -0.753; in [6], -0.723; in experiment [7] it was -1.36. For the same molecule, the composite z-score in [8] was -1.24; in [9], -0.543; in [10], 0.797; in [11] it was -0.93; in experiment [13] it was -1.15; in [14], -1.35. Also, the composite z-score in experiment [15] is 0.0216; in [16], -0.194; in experiment [17], -0.2; in experiment [18], -0.0511; in [19], 1.99; in experiment [20] it was 2.69. Besides, the z-score in experiment [4] was -0.246 (inactive); in [12], -0.333.

With `C=CCN1C(=O)[C@@]2(O[C@@H](CCn3cc(CCO)nn3)[C@H]([Si](C)(C)c3ccc(OC)cc3)[C@H]2C)c2cc(N3C(=O)c4cccc5cccc3c45)ccc21`, the composite z-score in [1] was 0.579; in experiment [2] it was 0.13; in [3] it was -0.224; in experiment [5], 0.466; in experiment [6], 0.308; in [7], 0.234. The composite z-score in experiment [8] was 0.688; in experiment [9] it was 0.315; in experiment [10] it was 0.58; in experiment [11], 0.51; in [13] it was -0.165; in experiment [14], 1.37. The composite z-score in experiment [15] is 0.258; in [16], 0.0733; in experiment [17], -0.138; in experiment [18] it was 0.473; in experiment [19], 0.482; in [20], 1.6. The results for the z-score in experiment [4] and in experiment [12] were -3.34 (inactive) and -5.22, respectively.

In the case of `C=CCC(OC(C)=O)[C@@H]1[C@@H](N(Cc2cc3ccccc3o2)C(=O)c2ccc(-c3ccccc3)cc2)c2cc(OCCCO)ccc2N1C(=O)c1ccc(-c2ccccc2)cc1` (stereo not given in full), the composite z-score is -0.149 in experiment [1]; 0.232 in [2]; 0.641 in experiment [3]; 0.0657 in experiment [5]; -0.402 in experiment [6]; -0.154 in [7]. The composite z-score in experiment [8] is 0.0956; in [9] it was -0.0818; in experiment [10] it was 1.27; in experiment [11], -0.292; in experiment [13] it was 0.0559; in [14], 0.0671. The composite z-score in experiment [15] is 1.29; in experiment [16], 0.0628; in experiment [17], -0.282; in experiment [18], 0.502; in experiment [19] it was 0.2; in experiment [20], 0.484. Further, the z-score in [4] is -1.04 (inactive); in [12], -0.366.

On to `C=CCN1C(=O)[C@@]2(O[C@@H](CCn3cc(CCO)nn3)[C@H]([Si](C)(C)c3ccc(OC)cc3)[C@H]2C)c2cc(NC(=O)c3ccc(OC)cc3)ccc21`, for which the composite z-score was 1.18 in [1]; 0.0251 in experiment [2]; 0.113 in experiment [3]; 0.402 in experiment [5]; 0.546 in experiment [6]; 0.283 in experiment [7]. Moreover, the composite z-score in [8] was found to be 0.571; in [9] it was 0.493; in experiment [10], 1.32; in [11], 0.988; in experiment [13], 0.415; in experiment [14] it was 0.317. Further, the composite z-score in experiment [15] was 0.33; in experiment [16], 0.0205; in experiment [17], -0.0035; in experiment [18] it was -0.056; in experiment [19], 0.403; in [20] it was 1.54. Moreover, the z-score in experiment [4] was -0.654 (inactive); in experiment [12], -3.92.

With `O=C1c2ccccc2C(=O)c2cc([C@H]3Oc4ccccc4S(=O)(=O)N4CCC[C@@H]34)ccc21`, the composite z-score in experiment [1] was -1.12; in experiment [2], -0.108; in experiment [3] it was 0.461; in [5] it was -0.439; in experiment [6], -0.896; in experiment [7] it was -0.727. Besides, the composite z-score in experiment [8] is -1.02; in experiment [9], 0.11; in [10], 1.09; in experiment [11] it was -1.1; in experiment [13], -0.148; in experiment [14], -0.94. Besides, the composite z-score in experiment [15] was 0.812; in [16], -0.16; in experiment [17], -0.214; in experiment [18], 0.0431; in experiment [19], -0.749; in [20] it was -0.744. Further, the figures for the z-score in [4] and in experiment [12] were -0.833 (inactive) and -2, respectively.
